# Source: PubChem BioAssay (NCATS)
# Inconclusive results are not listed. Where a call stands in place of a potency, no number is given. Active and inactive are the calls of the source. Calls come from the whole dose curve; as a rule, active = well fitted inhibition curve with a large enough effect; inconclusive = small, poorly fitted or top-dose-only effect; inactive = flat fitted curve, though single readings scatter.
# System: NIH3T3
# Experiment: Cytotoxic Profiling of Annotated Libraries Using Quantitative High-Throughput Screening (AID 1296008); note: potency is the fitted concentration of half-maximal effect
# Conditions: Five cell lines viability, CellTiter-Glo ATP luminescence, 48-72 h; max response: hits give low values
# Method in brief: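 Cells exposed to compounds for 48 or 72 hr at 37 degrees Celsius. Viability read as ATP-coupled luminescence with CellTiter-Glo after 10 min at room temperature.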
# Note: nearly all actives have a fitted effect of over 60% in size.
SMILES,max response,Potency,outcome
COc1ccc(-c2cnc3c(-c4cccc5ncccc45)cnn3c2)cc1,-19.7% (inactive),–,–
Cc1nc2cc(C(=O)NCc3ccccn3)nn2c(C)c1Cc1cccc(Cl)c1,3.03% (inactive),–,–
Cc1ccc(OC[C@H](O)[C@H](C)NC(C)C)c2c1CCC2,0.0465% (inactive),–,–
O=C(NCCCNc1nc(Nc2cccc(CN3CCOCC3)c2)ncc1C1CC1)C1CCC1,–,4.61 µM (active),–
C=C1C(=O)OC2C=C(C)CC/C=C(\CO)CC(O)C12 (stereo not drawn),-2.7% (inactive),–,–
CC(C)(O)c1ccc2c(c1)ncn2-c1cccc(-c2ccccc2C#N)c1,–,–,inactive
O=C(O)C1=CO[C@@H](O[C@@H]2O[C@H](CO)[C@@H](O)[C@H](O)[C@H]2O)[C@@H]2C(CO)=CC[C@H]12,-3.54% (inactive),–,–
CN1CCC(c2cn(C)c3ccc(OS(=O)(=O)c4c(F)cccc4F)cc23)CC1,3.31% (inactive),–,–
CCOc1ccc(CCNC(=O)c2cc3sc(Cl)cc3n2C)cc1OCC,–,–,inactive
C=C(C(=O)OC)[C@@H]1CC=C2C=CC(=O)[C@H](C)[C@@]2(C)C1,–,–,inactive
CC(C)(C)c1ccc2c(c1)CC[C@H]2NC(=O)Nc1cccc2[nH]ncc12,–,–,inactive
CCn1c(=O)n([C@H]2CCCN(c3nccc(-c4cc5ccccc5o4)n3)C2)c2ccccc21,–,–,inactive
O=c1cc(OCc2ccc(F)cc2)ccn1-c1ccc(OCCN2CCCC2)cc1,-16.9% (inactive),–,–
CC(=O)c1ccc2c(c1)[C@H](NC(=O)c1ccc(F)c(Cl)c1)[C@H](O)C(C)(C)O2,–,–,inactive
O=C(O)c1ccc(S(=O)(=O)N(Cc2ccc(OC(F)(F)F)cc2)c2ncc(C(F)(F)F)cc2Cl)cc1,-0.0805% (inactive),–,–
CN1CCN(C2=Nc3ccccc3Nc3ccc(Cl)cc32)CC1,2.15% (inactive),–,–
COc1cc(C(=O)NC(=S)Nc2cccc(NC(=O)c3ccccc3)c2)cc(OC)c1OC,4.46% (inactive),–,–
COC1C(OC(=O)/C=C/C=C/C=C/C=C/C(=O)O)CCC2(CO2)C1C1(C)OC1CC=C(C)C (stereo not drawn),0.0729% (inactive),–,–
COc1ccc(CCN(C)CCCOc2nsc(-c3ccccc3)n2)cc1OC,–,–,inactive
CN[C@H]1CC[C@@H](c2ccc(Cl)c(Cl)c2)c2ccccc21,–,11.9 µM (active),–
O=[N+]([O-])c1ccc(Oc2ccc3c(c2)CCC(c2ccccc2)O3)nc1 (stereo not drawn),-17% (inactive),–,–
O=C(Nc1ccccc1C(=O)Nc1ccc(CCO)cc1)c1ccc([N+](=O)[O-])cc1,–,–,inactive
CC(C)Nc1nc(Nc2ccccc2)nc(-c2ccccc2)n1,-18.6% (inactive),–,–
CCNC1(C(N)=O)CCN(c2ncnc3c2nc(-c2ccccc2Cl)n3-c2ccc(Cl)cc2)CC1,-1.7% (inactive),–,–
CC1(C)CCCC2(C)C1C(OC(=O)/C=C/C=C/C=O)C=C1COC(=O)C12O (stereo not drawn),-7.98% (inactive),–,–

# System: HACAT
# Experiment: qHTS assay to identify novel small-molecules to repurpose for Merkel cell carcinoma treatment (AID 1296009)
# Conditions: MCC and control cell lines, CellTiter-Glo viability, 72 h; at 44.8 µM (top of the series) unless noted
# Method in brief: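 Cells were treated for 72 hr at 37 degree celsius with compounds in 8- or 11-point dose response. Viability was read by CellTiter-Glo luminescence, normalized to no-cell (cytotoxicity) and DMSO controls.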
row,SMILES,outcome
1,COc1ccc(-c2cnc3c(-c4cccc5ncccc45)cnn3c2)cc1,inactive
2,O=C(O)CSc1cc(NS(=O)(=O)c2ccc(Br)cc2)c2ccccc2c1O,inactive
3,NCC(CNc1nc(Nc2cccc(NC(=O)N3CCCC3)c2)ncc1I)C(=O)c1cccs1 (stereo not drawn),inactive
4,Cc1nc2cc(C(=O)NCc3ccccn3)nn2c(C)c1Cc1cccc(Cl)c1,inactive
5,CCN(CC)CCCCCCNc1cc(OC)cc2c(C)ccnc12,inactive
6,CCC(C)C(=O)Oc1cc(C)ccc1C1(COC(=O)C(C)C)CO1 (stereo not drawn),inactive
7,CCOc1cccc(NC(=O)c2ccc(N3CCCC3)c(C(F)(F)F)c2)c1,inactive
8,Cc1ccc(OC[C@H](O)[C@H](C)NC(C)C)c2c1CCC2,inactive
9,Cc1csc(N(C(=O)CSc2ccc(-c3ccccc3)nn2)C2CC2)n1,inactive
10,O=C(NCCCNc1nc(Nc2cccc(CN3CCOCC3)c2)ncc1C1CC1)C1CCC1,inactive
11,C=C1C(=O)OC2C=C(C)CC/C=C(\CO)CC(O)C12 (stereo not drawn),inactive
12,CC(C)(O)c1ccc2c(c1)ncn2-c1cccc(-c2ccccc2C#N)c1,inactive
13,O=C(O)C1=CO[C@@H](O[C@@H]2O[C@H](CO)[C@@H](O)[C@H](O)[C@H]2O)[C@@H]2C(CO)=CC[C@H]12,inactive
14,CN1CCC(c2cn(C)c3ccc(OS(=O)(=O)c4c(F)cccc4F)cc23)CC1,inactive
15,C=C1C(=O)OC2/C=C(\C)CC/C=C(\C=O)C(OC)C(OC(=O)C(C)CC)C12 (stereo not drawn),inactive
16,CCOc1ccc(CCNC(=O)c2cc3sc(Cl)cc3n2C)cc1OCC,inactive
17,C=C(C(=O)OC)[C@@H]1CC=C2C=CC(=O)[C@H](C)[C@@]2(C)C1,inactive
18,CC(C)(C)c1ccc2c(c1)CC[C@H]2NC(=O)Nc1cccc2[nH]ncc12,inactive
19,O=C(OC1CN2CCC1CC2)N1CCc2ccccc2C1c1ccccc1 (stereo not drawn),inactive

row,SMILES,outcome
1,CCn1c(=O)n([C@H]2CCCN(c3nccc(-c4cc5ccccc5o4)n3)C2)c2ccccc21,inactive
2,CC(C)S(=O)(=O)c1ccc2nccc(Nc3ccc4scnc4c3)c2c1,inactive
3,O=c1cc(OCc2ccc(F)cc2)ccn1-c1ccc(OCCN2CCCC2)cc1,inactive
4,CC(=O)c1ccc2c(c1)[C@H](NC(=O)c1ccc(F)c(Cl)c1)[C@H](O)C(C)(C)O2,inactive
5,CN(C)c1cccc(Oc2cnc(Nc3cccc(O)c3)nc2)c1,inactive
6,O=C(O)c1ccc(S(=O)(=O)N(Cc2ccc(OC(F)(F)F)cc2)c2ncc(C(F)(F)F)cc2Cl)cc1,inactive
7,CN1CCN(C2=Nc3ccccc3Nc3ccc(Cl)cc32)CC1,inactive
8,COc1cc(C(=O)NC(=S)Nc2cccc(NC(=O)c3ccccc3)c2)cc(OC)c1OC,inactive
9,O=C(NCC1(c2nc(-c3ccccc3)cs2)CCOCC1)c1cccc(-c2noc(C(F)(F)F)n2)c1,inactive
10,COc1ccc(CCN(C)CCCOc2nsc(-c3ccccc3)n2)cc1OC,inactive
11,O=[N+]([O-])c1ccc(Oc2ccc3c(c2)CCC(c2ccccc2)O3)nc1 (stereo not drawn),inactive
12,Cc1c(NC(=O)c2cc3c(s2)CCCC3)cccc1-c1cn(C)c(=O)c(Nc2ccc(C3C(=O)N(C)CCN3C)cc2)n1 (stereo not drawn),inactive
13,O=C(Nc1ccccc1C(=O)Nc1ccc(CCO)cc1)c1ccc([N+](=O)[O-])cc1,inactive
14,CC(C)Nc1nc(Nc2ccccc2)nc(-c2ccccc2)n1,inactive
15,CCOc1nc(NC(=O)Cc2cc(OC)ccc2OC)cc(N)c1C#N,inactive
16,COc1ccccc1OCCN1CC(COc2cccc3[nH]c4ccccc4c23)OCC1=O (stereo not drawn),inactive
17,COc1ccc(C(=O)O[C@H]2C=COC=C3C=C4C(=O)N(C)C(=S)C(=O)N4[C@@H]32)cc1Oc1cc(C=O)ccc1O,inactive [at 17.4 µM]
18,CCNC1(C(N)=O)CCN(c2ncnc3c2nc(-c2ccccc2Cl)n3-c2ccc(Cl)cc2)CC1,inactive
19,CC1(C)CCCC2(C)C1C(OC(=O)/C=C/C=C/C=O)C=C1COC(=O)C12O (stereo not drawn),inactive [at 17.4 µM]
